# Only some compounds are listed: those with a hit (about 8% of all), similar ones and a draw of the others.
# VP16 counter: inhibits Gal4-VP16 luciferase reporter, ROR gamma counter-screen | hit rate 3.5% among 310,000 | Drosophila S2 Gal4-VP16 UAS-luciferase, luminescence, 20 h | Potency, µM (series often up to 53.6 µM), without a hit: top-dose activity, negative = inhibition, actives largely listed as inhibitors;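 also: Gal4-VP16 expression switched on by copper sulfate through the metallothionein promoter; potency is read from the fitted curve at half-maximal effect; nearly all actives have a fitted effect of over 50% in size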
# FBPA coupling cs: coupling enzyme interference in Giardia aldolase counter-screen | coupling enzyme system counterscreen, AmpLite Red fluorescence | activity change, negative = inhibition, % at 58.2 µM, hits read low | hit rate 0.67% among 290,000 | AID 2472; in the data active = activity change below about -30%
#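 Fluorescence at 525 nm excitation and 598 nm emission measured inhibition of the coupled detection system without aldolase. Compounds (at 57.5 uM final) were preincubated 10 min at room temperature with coupling enzyme reagent before a 20 min substrate/AmpLite Red step.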
# RORgamma inh: inhibitors of mouse ROR gamma transcriptional activity; Drosophila S2 Gal4-RORgamma UAS-luciferase reporter, 20 h; Potency, µM (top dose mostly 53.6 µM), for the others: at the top dose activity change, negative = inhibition, most hits filed as inhibitors; hit rate 5.4% among 310,000; AID 2551; also: potency is read from the fitted curve at half-maximal effect; nearly all actives have a fitted effect of over 60% in size
# Target sequence (P51450 whole entry, looked up, the tested form may be a part): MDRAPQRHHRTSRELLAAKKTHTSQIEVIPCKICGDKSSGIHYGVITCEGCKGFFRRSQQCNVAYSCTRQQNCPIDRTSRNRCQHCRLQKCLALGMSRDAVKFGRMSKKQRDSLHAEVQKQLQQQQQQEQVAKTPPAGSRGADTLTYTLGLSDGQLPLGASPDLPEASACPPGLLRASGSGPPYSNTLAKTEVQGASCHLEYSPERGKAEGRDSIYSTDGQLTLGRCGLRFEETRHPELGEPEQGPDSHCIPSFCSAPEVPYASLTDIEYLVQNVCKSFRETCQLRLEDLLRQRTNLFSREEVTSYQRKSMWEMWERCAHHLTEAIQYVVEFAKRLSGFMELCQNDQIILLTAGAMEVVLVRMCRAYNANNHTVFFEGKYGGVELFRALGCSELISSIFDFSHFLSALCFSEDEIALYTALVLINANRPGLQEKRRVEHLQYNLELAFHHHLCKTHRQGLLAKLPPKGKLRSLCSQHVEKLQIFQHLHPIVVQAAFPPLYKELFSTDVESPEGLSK
#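 ROR gamma transcriptional activity was tracked as Gal4-UAS luciferase output in stably transfected Drosophila Schneider cells, with compound added 1 hr before 700 uM copper sulfate induction and a 20 hr ambient-temperature incubation.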
# TSHR antag: blocks TSH signaling through the human TSH receptor | P16473 | TSHR-expressing cells, TSH-stimulated cAMP HTRF, 2 h; stronger effect = lower value | activity change, negative = inhibition, % at 11.5 µM | hit rate 0.2% among 330,000 | AID 504810;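 active = activity change below a set negative limit, meaning inhibition stronger than a set level, cut at about -70% in these data; inconclusive = activity change between two set negative limits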
#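 Inhibition of cAMP made by TSHR-expressing cells under TSH stimulation (4nM final, EC80; 2 h, 37 deg C) is quantified with a one-step lysis HTRF kit, anti-cAMP cryptate versus cAMP-d2.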
# ELG1 repair inh: ELG1-dependent DNA repair inhibition; Potency, µM (highest dose often 46.1 µM), for the others: at the top dose activity change, negative = inhibition, most hits filed as inhibitors; HEK293T ELG1-luciferase reporter, luminescence, 16 h; DNA damage induced by 5-fluorouridine; hit rate 2.3% among 330,000; AID 504467; also: potency is read from the fitted curve at half-maximal effect; nearly all actives have a fitted effect of over 55% in size
#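 Step one: seed 2,000 cells per well. Step two: pin-transfer compound or DMSO alongside 5-fluorouridine. Step three: incubate 16 hr, 37 °C, 5% CO2. Step four: add ONE-Glo, wait 30 min, read luminescence.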
# * hit, by the source's call; ? = inconclusive; . = not tested or not shown; [ ] = remark or other dose. Unless noted, calls follow the shape of the dose curve; as a rule, active = well fitted curve in the direction sought with a large enough effect; inconclusive = small, poorly fitted or top-dose-only effect, or another doubt; inactive = no such curve, though single readings can be large; an effect the other way counts as inactive or inconclusive. % is scaled to controls: 0 for no effect and ±100 for the full control effect.
SMILES,VP16 counter,FBPA coupling cs,RORgamma inh,TSHR antag,ELG1 repair inh
O=C(CSC1=NS(=O)(=O)c2ccccc2N1)NCc1ccc(F)cc1,.,.,.,5,5%
Cc1occc1-c1nnc(SCC(=O)c2ccc(F)cc2)n1Cc1ccco1,20%,-2,16%,3,2%
CCOc1cc(/C=C/c2nc3ccccc3s2)ccc1OCC(=O)N1CCOCC1,-27%,2,26%,-10,23µM*
COc1cc2c(cc1NC(=O)CCCN1C(=O)CCC1=O)oc1ccccc12,3%,-1,29%,4,?
CCOc1ccc2[nH]c3c(NCCCOC)ncnc3c2c1,2%,-3,28%,-3,?
O=c1c(O)c(-c2cccc(O)c2)oc2ccccc12,2%,-2,?,.,.
CCc1cc(N2CCOCC2)cc2c1[nH]c1ccccc12,-2%,-43*,-16%,5,-17%
COc1ccc(-c2ccc(-c3cc(=O)oc4cc(OC)c(OC)c(OC)c34)cc2)cc1OC,0%,0,20%,0,10µM*
O=C(NC(=S)N(Cc1ccccc1)Cc1ccccc1)c1ccccc1F,0.71µM*,.,0.25µM*,-1,?
COc1ccc(/C=N/OC/C(O)=C(\C#N)c2nc3ccccc3[nH]2)cc1,?,1,11µM*,-12,24%
O=C(N/N=C/c1cc([N+](=O)[O-])ccc1O)C1CCCCC1,2.5µM*,3,0.5µM*,-3,-24%
COC(=O)[C@@]1(Cc2ccc(F)cc2)[C@H]2c3cc(C(=O)N(C)C)n(Cc4cccc5ccccc45)c3C[C@H]2CN1C(=O)c1ccccc1,-15%,0,44%,.,.
COC(=O)/C=C1/S/C(=N/N=C/c2ccco2)NC1=O,?,3,14µM*,-7,-4%
COc1ccc(/C=C/C(=O)c2ccncc2)c2ccccc12,?,-43*,?,-1,4%
COc1ccc(CN(C)C(=O)CCc2ccc(S(=O)(=O)N3CCCCCC3)cc2)c(OC)c1,.,.,.,-13,?
[N-]=[N+]=NCC/C=C\C1NS(=O)(=O)OCC1O (stereo not drawn),1%,3,-21%,-1,0%
CC(=O)c1cnc(Nc2nc(C)c3cc(C)c(C)cc3n2)nc1C,-1%[0.365 µM],5,3.5µM*,4,1%
CCOc1ccc(NC(=S)N/N=C(\C)Cc2ccc(OC)cc2)cc1,?,4,12%[10 µM],28,12%
O=C(NNc1nc(-c2ccccc2)cs1)c1cccs1,?,0,7.9µM*,2,17%
CCOc1ccc(NC(=S)N(CCN2CCOCC2)Cc2cc3cc4c(cc3[nH]c2=O)OCO4)cc1,-21%,-8,24%,-8,21µM*
CCNC(=O)CSc1nnc(-c2cc(-c3ccc(Cl)cc3)nc3ccccc23)o1,?,0,0.2µM*,-9,-30%
c1ccc(-c2nnc3n2CCCC3)cc1,-12%,1,-8%,3,9%
Cc1ccc(OCc2n[nH]c(=S)n2N)cc1C,4%,1,7.9µM*,-1,29%
O=C(NC1CCCCCC1)c1cc2ccccc2oc1=O,?,2,10µM*,15,?
O=C(Nc1ccc2nsnc2c1)N1CCCCCC1,11%,-11,?,-2,?
SMILES,VP16 counter,FBPA coupling cs,RORgamma inh,TSHR antag,ELG1 repair inh
COc1cnc(-c2ccccn2)nc1Sc1ccc(C)cc1,10µM*,-1,1.1µM*,-8,23µM*
O=C(COC(=O)CNC(=O)c1ccccc1)NCCNC(=O)COC(=O)CNC(=O)c1ccccc1,.,.,.,1,1%
CCOC(=O)C1CCN(C2=C(NS(=O)(=O)c3ccc(Br)cc3)C(=O)c3ccccc3C2=O)CC1,0%,-33*,-4%,6,-3%
Cn1c(=O)c2c3c(sc2n2c(SCc4ccccc4)nnc12)CCCC3,21%,0,-22%,9,-1%
CC1=C(C(=O)OCc2ccc3c(c2)OCO3)C(c2cccc([N+](=O)[O-])c2)NC(=O)N1 (stereo not drawn),-12%,1,16%,3,7.3µM*
C=CCc1ccccc1OCC(O)CN1CCN(CCN2C(=O)c3cccc4cccc(c34)C2=O)CC1 (stereo not drawn),11µM*,-10,-97%,27,21µM*
CC(C(=O)c1ccc(Br)cc1)[n+]1cccc2ccccc21 (stereo not drawn),-16%,3,?,-5,2%
C=CCn1c(C(CC)CC)nc2ccccc21,-14%,2,6.3µM*,3,?
S=C1NCN(Cc2ccco2)CN1,-9%,0,-12%,0,11%
Cc1cccc2[nH]c3c(N4CCC5(CC4)OCCO5)ncnc3c12,5µM*,-18,11µM*,2,16µM*
Cc1ccc2c(COC(=O)CNC(=O)c3ccco3)cc(=O)oc2c1C,.,.,.,4,1%
Oc1c(Cl)cc(Cl)cc1/C=N/Nc1ncc(Br)cn1,21%,5,?,-15,?
S=C(Nc1cc(Cl)cc(Cl)c1)NC1CCN(Cc2ccccc2)CC1,?,3,?,9,-18%
O=C(C1CCN(S(=O)(=O)c2ccccc2F)CC1)N1CCN(Cc2ccc3c(c2)OCO3)CC1,.,.,.,4,?
N#Cc1cccc(NC(=O)N2CCCC3(CCN(C(=O)c4csnn4)CC3)C2)c1,7%,0,-17%,.,.
NC(=O)C1CCN(C(=O)CCSCc2ccccc2)CC1,.,0,.,18,?
CC(=O)N[C@@H]1[C@@H](O)[C@@H]2OC(c3ccccc3)OC[C@H]2O[C@@H]1N=[N+]=[N-] (stereo partly drawn),7%,4,-19%,3,-10%
O=C(N/N=C/c1ccncc1)c1ccccn1,-3%,0,24%,4,?
CCOC(=O)c1sc2ncnc(NCc3ccco3)c2c1C,11µM*,-1,7.9µM*,-2,?
O=C(Nc1ccc2c(c1)OCO2)c1ccc(Br)c(S(=O)(=O)N2CCCC2)c1,?,-1,?,-30,21µM*
CCCCc1ccc(S(=O)(=O)Nc2nnc(C)s2)cc1,-5%,4,14%,-1,11%
Fc1ccc(Sc2nc(-c3ccccc3)nnc2C(F)(F)F)cc1,7.1µM*,1,5.6µM*,-11,?
CC(=O)N=c1sc2ccccc2n1C,15%,1,-6%,-4,?
COc1ccc(-n2c(-c3ccccc3)nnc2-c2ccc(Cl)cc2)cc1,-12%,11,9%,0,2%

# High-throughput results (PubChem BioAssay)
